Screening results as filed in PubChem.
TexasRed fluor: Total Fluorescence Counterscreen for Inhibitors of the Interaction of Thyroid Hormone Receptor and Steroid Receptor Coregulator 2. 280,000 tested, 0.29% active. AID 1479, 2009. TRb/SRC2 Texas Red total fluorescence interference. Potency, µM (top dose mostly 106 µM); active = well fitted curve in either direction with a large enough effect; inconclusive = small, poorly fitted or top-dose-only effect
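Flags fluorescent or light-absorbing compounds by total fluorescence, S + 2P, at 555 nm excitation and 632 nm emission. Mixture: 20 nM Texas Red SRC2 peptide, 0.6 uM human TRb LBD, 1 uM T3, 5% DMSO; compound exposure 5 h at ambient temperature.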
Tau ThT inhib: qHTS for Inhibitors of Tau Fibril Formation, Thioflavin T Binding | Microtubule-associated protein tau (Homo sapiens), P10636 | recombinant tau K18 P301L, heparin-induced fibrillization, ThT fluorescence | Potency, µM (doses to about 57.4 µM), actives largely listed as inhibitors | 270,000 tested, 2.1% active; note: nearly all actives have a fitted effect of over 55% in size
Target sequence (P10636 561-689 P618L limits assumed): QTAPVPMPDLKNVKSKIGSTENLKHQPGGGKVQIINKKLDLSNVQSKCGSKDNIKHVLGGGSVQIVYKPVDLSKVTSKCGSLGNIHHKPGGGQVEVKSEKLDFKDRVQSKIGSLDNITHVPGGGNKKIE
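Fibril formation assay: tau K18 P301L at 15 uM with trace Alexa 594 label, heparin inducer 20 uM, pH 7 sodium acetate buffer, 37 C for 6 hr; endpoint ThT signal.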
Tau fluor counter: Counterscreen qHTS for Inhibitors of Tau Fibril Formation, Fluorescence Polarization | tau K18 P301L Alexa594 fluorescence, heparin fibrillization | Potency, µM (doses to about 57.7 µM) | 280,000 tested, 0.93% active; note: nearly all actives have a fitted effect of over 55% in size
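Human tau K18 P301L (15 uM unlabeled, 0.24 uM Alexa 594-labeled) in 100 mM sodium acetate pH 7 with 20 uM heparin, 6 hr at 37 C. ThT 30 uM added, 1 hr ambient; Alexa 594 FP and total fluorescence read at 555/632 nm.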
GoLoco inh red: qHTS Assay for Inhibitors of RGS12 GoLoco Motif Activity (Red Fluorophore). Gai1:RGS12 GoLoco peptide FP, rhodamine, 10 min. Potency, µM (highest dose often 61.6 µM), most hits filed as inhibitors. 230,000 tested, 0.44% active; active = well fitted inhibition curve with a large enough effect, not every such curve was filed as active; inactive = no such curve, though single readings can be large or run the other way; note: nearly all actives have a fitted effect of over 30% in size
Tau FP inhib: qHTS for Inhibitors of Tau Fibril Formation, Fluorescence Polarization; Microtubule-associated protein tau (Homo sapiens), P10636; K18 P301L tau heparin fibrillization, Alexa594 FP, 6 h; Potency, µM (series often up to 57.7 µM), usual class: inhibitors; 280,000 tested, 0.39% active; AID 1468, 2008; note: nearly all actives have a fitted effect of over 55% in size
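K18 P301L tau (15 uM unlabeled/0.24 uM Alexa 594-labeled, final) + compound + heparin 20 uM final; 100 mM NaOAc pH 7; 6 hr 37 C; ThT 30 uM final added, 1 hr RT; FP ex 555/em 632 nm.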
TRb SRC2 PPI: qHTS for Inhibitors of the Interaction of Thyroid Hormone Receptor and Steroid Receptor Coregulator 2. Thyroid hormone receptor beta (Homo sapiens), P10828. TRbeta-SRC2 peptide binding, fluorescence polarization; receptor liganded with 1 µM T3. Potency, µM (highest dose often 106 µM), hits mostly inhibitors. 280,000 tested, 0.065% active. AID 1469, 2008; note: nearly all actives have a fitted effect of over 50% in size
Target sequence (P10828 whole entry, looked up): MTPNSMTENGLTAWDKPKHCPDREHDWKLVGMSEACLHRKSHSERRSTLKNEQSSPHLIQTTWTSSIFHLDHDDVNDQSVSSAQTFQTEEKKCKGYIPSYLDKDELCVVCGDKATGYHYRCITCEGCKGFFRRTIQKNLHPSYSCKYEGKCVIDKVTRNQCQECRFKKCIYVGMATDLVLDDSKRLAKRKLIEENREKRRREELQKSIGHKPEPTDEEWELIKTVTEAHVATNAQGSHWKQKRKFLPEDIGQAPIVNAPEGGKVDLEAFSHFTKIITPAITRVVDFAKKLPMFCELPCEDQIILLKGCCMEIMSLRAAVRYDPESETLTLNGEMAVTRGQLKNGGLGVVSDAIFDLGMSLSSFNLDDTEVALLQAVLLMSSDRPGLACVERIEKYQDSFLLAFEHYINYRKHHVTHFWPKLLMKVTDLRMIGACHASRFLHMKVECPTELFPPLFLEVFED
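TRb LBD 0.6 uM + Texas Red SRC2 peptide 20 nM, 1 uM T3, Tris buffer w/ 5% DMSO; compound pinned, 5 h RT; FP read ex 555/em 632; normalized to unbound and bound controls.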
Hits are given with their value; i = inactive; ? = inconclusive; nt = no result given; ! = not active in a repeat; [ ] = dose if it differs, or a comment. A selection: hits, their analogues and other compounds. The true share with any hit is near 3.1%. Unless noted, calls come from the whole dose curve; as a rule, active = well fitted curve in the direction sought with a large enough effect; inconclusive = small, poorly fitted or top-dose-only effect, or another doubt; inactive = no such curve, though single readings can be large; an effect the other way counts as inactive or inconclusive.

SMILES	TexasRed fluor	Tau ThT inhib	Tau fluor counter	GoLoco inh red	Tau FP inhib	TRb SRC2 PPI
CCOC(=O)c1cc(-c2ccc(OC)cc2)n[nH]1	i	?	i	i	i	i
Cc1ccc(C(=O)Nc2nc3ccccc3c(=O)s2)cc1	i	i	i	i	i	i
N#CC(=C(/N)Sc1ccccc1N)/C(C#N)=C(\N)Sc1ccccc1N	i	14.1µM	17.8µM[quencher]	i	nt	i
O=C1NN(c2ccccc2)C(=O)/C1=C\c1ccc(-c2cc([N+](=O)[O-])ccc2O)o1	?	3.55µM	7.94µM[quencher]	i	?	i
CC(=O)c1sc2nc(-c3ccco3)ccc2c1N	?	7.1µM	?	i	i	i
CC(=O)Nc1nc2c(c3c1c(=O)oc1ccccc13)CC(C)CC2 (centres undefined)	i	i	i	i	i	i
CCOC(=O)N1CCN(c2ncnc3c2[nH]c2ccc(OC)cc23)CC1	i	8.91µM	i	i	i	i
COc1cc(OC)c(NC(=O)Cn2nc(C)n3cccc3c2=O)cc1Cl	i	?	?	nt	?	i
CSc1cccc(NC(=O)/C=C/c2cccc(Cl)c2)c1	i	i	13µM[quencher]	i	?	i
Cc1cccc(N=C2NN=C(c3ccc4c(c3)OCCO4)CS2)c1	i	11µM	?	i	i	i
CC1CCC(C(C)C)C(OCC(O)C[N+]2(C)CCCCC2)C1 (centres undefined)	i	i	i	i	i	i
CCOc1ccc(/C=N/NC(=O)Cc2csc(Nc3cccc(C(F)(F)F)c3)n2)cc1	i	?	10µM[quencher]	i	i	i
O=C(Nc1ccc(N2CCN(C(=O)c3ccco3)CC2)cc1)c1ccc2c(c1)OCO2	i	?	i	i	i	i
COc1ccc(-c2cc(C(F)(F)F)n3nc(C(=O)Nc4cc(C(F)(F)F)ccc4Cl)cc3n2)cc1OC	i	i	i	nt	i	i
Cc1nc2ccc(-c3nc4cc(N)ccc4o3)cc2[nH]1	i	?	i	i	i	i
CN(C)c1ccc(/C=C/C=C2/SC(=S)N(c3ccccc3)C2=O)cc1	3.16µM[fluorescent]	2.51µM	0.708µM[fluorescent]	i	i	?
COc1ccc(OC)c(/C(C)=N/Nc2ccc(C(=O)O)cc2)c1	i	i	i	i	i	i
CCOc1ccc(Nc2c3ccccc3nc3ccccc23)cc1	i	20µM	?	i	i	i
Cc1cc(C)c(C(CC(=O)c2cccs2)C(C#N)C#N)c(C)c1 (centres undefined)	i	25µM	i	i	i	i
O=C(/C(=C/c1ccc(Cl)cc1)c1nc2ccccc2[nH]1)c1cccs1	i	15.8µM	i	i	?	i
Nc1c(C(=O)Nc2ccc(F)cc2)sc2nc(-c3ccco3)ccc12	i	6.3µM	?	i	i	i
CC(C)C(=O)N1CCN(c2ccc(NC(=O)c3ccc([N+](=O)[O-])o3)cc2)CC1	i	5.01µM	?	i	i	i
CC1=C(C)/C(=N\OS(=O)(=O)c2ccccc2)C=CC1=O	i	13µM	?	i	16µM	i
COC(=O)C1=C(C(=O)OC)SC2(S1)C(C(=O)OC)=C(C(=O)OC)SC1=C2c2cc(C)ccc2NC1(C)C	i	13µM	?	i	?	i
Cc1ccc(C(C2=C(O)CC(C)(C)CC2=O)C2C(=O)CC(C)(C)CC2=O)o1 (centres undefined)	i	i	i	i	i	i
SMILES	TexasRed fluor	Tau ThT inhib	Tau fluor counter	GoLoco inh red	Tau FP inhib	TRb SRC2 PPI
CCN(CC(=O)NC(=O)NC1CCCCC1)Cc1nc2ccccc2c(=O)[nH]1	i	i	i	i	i	i
CC1(C)N=C(SCc2ccc(Cl)cc2)c2ccccc2N1	i	?	10µM[quencher]	nt	i	i
O=C(O)CCC(=O)Nc1sc2c(c1C(=O)Nc1ccccc1)CCCCC2	i	14.1µM	i	i	?	i
Cc1ccc(NC(=O)C2CCCN2C(=O)NC2CCCCC2)cc1C (centres undefined)	i	i	i	i	i	i
COc1cccc2cc(C(=O)N3CCN(c4ncccn4)CC3)c(=O)oc12	i	i	i	i	i	i
COc1ccc(Sc2ccc(/C=C3\C(=O)NN(c4ccccc4)C3=O)o2)cc1	i	10µM	?	i	?	i
O=C1/C(=C\c2ccc(O)cc2)SC(=S)N1c1cccnc1	i	?	i	i	i	i
C(=C\c1nccc2c1[nH]c1ccccc12)/c1ccccc1	i	?	20µM[quencher]	i	i	i
COc1ccc(NC(=O)Cn2c(SCc3cccc(Cl)c3)nc3ccncc32)c(OC)c1OC	i	?	14µM[quencher]	nt	i	i
O=c1c2[nH]c3ccc(F)cc3c2ncn1C1CCCCC1	i	i	i	i	i	i
COc1ccccc1C(C[N+](=O)[O-])c1c[nH]c2ccccc12 (centres undefined)	i	i	32µM[quencher]	i	?	i
Cn1c(SCC(=O)N2CCCC2)nnc1-c1ccc(S(=O)(=O)N2CCCC2)cc1	i	i	i	i	i	i
COc1cc(NC(=O)CN(c2ccc(C)cc2)S(=O)(=O)c2cccc3nonc23)cc(OC)c1	i	i	?	nt	i	i
S=C(Nc1ccc(Cl)c(Cl)c1)NC1CCN(Cc2ccccc2)CC1	i	i	?	i	25µM	i
Cc1c(C(=O)N2CCCCC2)oc2ccc(S(=O)(=O)N3CC(C)CC(C)C3)cc12 (centres undefined)	i	?	?	nt	20µM	i
CCCCOc1ccc(CSCCNC(=S)Nc2ccccc2)cc1	i	i	?	i	?	i
CSc1ccc(S(=O)(=O)Nc2ccc3c(c2)NC(=O)CC3)cc1	i	i	i	i	i	i
CCc1ccc(N(CC)C(=O)c2cc3c(=O)oc4ccc(C)cc4c3s2)cc1	i	i	i	nt	i	i
CCOc1ccc(/C=N/NC(=O)Cc2csc(Nc3cccc(C(F)(F)F)c3)n2)c(OCC)c1	i	i	?	i	?	i
O=C(CSC1=NCCS1)NC(NC(=O)CSC1=NCCS1)c1ccccc1	i	i	i	i	i	i
O=C(COc1ccc(Cl)cc1)Nc1sc2c(c1C(=O)Nc1cccc(Cl)c1)CCCC2	i	12.6µM	i	nt	?	i
COC(=O)[C@@]1(Cc2ccccc2)[C@H]2c3cc(C(=O)N4CCCC4)n(Cc4c(CO)[nH]cc(C)c4=O)c3C[C@H]2CN1C(=O)c1ccccc1	i	?	i	i	i	i
CCOc1cc(/C=N/Nc2nc(-c3cccc(S(=O)(=O)N4CCCC4)c3)cs2)ccc1O	i	?	10µM[quencher]	i	i	i
NNC(=O)c1ccc2ccccc2n1	i	?	i	i	i	i
CCOC(=O)c1ccc(NC(=O)Nc2ccc(OC)c(OC)c2)cc1	i	?	13µM[quencher]	i	?	i
NC(=O)c1nsc(C(=O)N(CC(=O)NC2CCCC2)c2cnc3ccccc3c2)c1N	i	i	i	i	i	i
CCOC(=O)c1c(C)[nH]c(C2=NNC(=Nc3ccccc3)SC2)c1C	i	4µM	7.9µM[quencher]	nt	?	i
CS(=O)(=O)NCCCNc1ccc(C(F)(F)F)cc1[N+](=O)[O-]	i	nt	i	i	i	i
